Screening results from PubChem BioAssay.
This is a sample that favours compounds with a hit; in the whole collection about 1.5% have one here.
eLon inh: inhibitors of E. coli Lon protease, primary screen, biochemical, fluorescence polarization | hit rate 0.42% among 360,000 | inhibition, % at 7.94 µM | P0A9M0 | purified E. coli Lon protease; in the data active = inhibition above about 13%, passing the limit was not always enough;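 also: 0% = enzyme with probe and DMSO and 100% = no enzyme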
Bcl-xL primary: inhibitors of human Bcl-xL, primary screen, biochemical, fluorescence polarization, HTS; inhibition, % at 10.9 µM; GST-Bcl-xL / FITC-Bim BH3 peptide fluorescence polarization; Bcl-2-like protein 1 (Homo sapiens), Q07817; hit rate 0.7% among 320,000;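 active = inhibition above the mean of all tested compounds plus 3 SD, cutoff set per campaign, cut at about 30% in these data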;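 also: 0% = DMSO wells and 100% = unlabeled Bim-BH3 peptide competitor; inhibitors lower millipolarization by displacing the labeled peptide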
Target sequence (Q07817 whole entry, looked up): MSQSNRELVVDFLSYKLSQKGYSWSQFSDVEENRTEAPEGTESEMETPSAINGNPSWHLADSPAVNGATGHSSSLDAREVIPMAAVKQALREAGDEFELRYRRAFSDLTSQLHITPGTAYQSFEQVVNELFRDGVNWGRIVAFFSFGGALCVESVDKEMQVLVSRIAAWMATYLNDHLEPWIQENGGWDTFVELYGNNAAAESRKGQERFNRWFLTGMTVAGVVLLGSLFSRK
MEX-5 binding: MEX-5 zinc finger RNA-binding disruptors – biochemical, C. elegans, fluorescence polarization, MLPCN library, primary screen. Zinc finger protein mex-5 (Caenorhabditis elegans), Q9XUB2. MEX-5/FITC-TCR2 RNA binding; stronger effect = lower value. activity score (negative = inhibition of binding), % at 10 µM. hit rate 0.38% among 300,000. AID 1832, 2009;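 active = inhibition past about -25% in most replicates, and total fluorescence under double the plate's negative control median, limit read from the data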;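 also: 0% = DMSO and -100% = 5 µM competing unlabeled TCR2 RNA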
EBV gp42 inh: Epstein-Barr virus gp42 inhibitors, primary screen, biochemical, uHTS, fluorescence polarization | Glycoprotein 42 (Epstein-Barr virus (strain AG876)), Q1HVG2 | Fluorescence polarization binding assay, mP read-out | inhibition, % (tested at 21.74 µM) | hit rate 0.42% among 220,000 | AID 1085, 2008; in the data active = inhibition above about 50%
Target sequence (Q1HVG2 whole entry, looked up): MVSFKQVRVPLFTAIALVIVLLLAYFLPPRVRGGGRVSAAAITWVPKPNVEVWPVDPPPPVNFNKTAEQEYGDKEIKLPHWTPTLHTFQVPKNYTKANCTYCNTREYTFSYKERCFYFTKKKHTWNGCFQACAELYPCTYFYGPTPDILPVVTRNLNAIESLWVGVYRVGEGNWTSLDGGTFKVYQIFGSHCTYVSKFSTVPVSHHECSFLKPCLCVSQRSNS
GLD-1 RNA inh: GLD-1/TGE RNA complex disruptors, primary screen, biochemical, fluorescence polarization; purified GLD-1 + fluorescein TGE RNA; inhibition, % at 5.96 µM; hit rate 0.44% among 320,000;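 active = percent inhibition above a per-plate cutoff, the plate mean of test compounds plus 3 SD, cut at about 30% in these data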;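 also: 0% = DMSO wells with GLD-1 and probe and 100% = wells lacking GLD-1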
MCL1-BIM inh: inhibitors of MCL1 binding to BIM-BH3, primary screen, biochemical, fluorescence polarization; Induced myeloid leukemia cell differentiation protein Mcl-1 (Homo sapiens), Q07820; GST-MCL1 / FITC-Bim-BH3 fluorescence polarization; inhibition, % at 10.9 µM; hit rate 0.68% among 320,000; AID 2057, 2009;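 active = inhibition above the mean inhibition of all tested compounds plus 3 SD, set per campaign, cut at about 40% in these data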;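 also: 0% = DMSO wells and 100% = unlabeled Bim-BH3 peptide control; higher means more loss of mP so more displacement of Bim peptide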
Bcl-xL conf: Bcl-xL inhibitors blocking Bim BH3 binding, confirmation, counter-screen for MCL1 inhibitor project, biochemical, fluorescence polarization. GST-Bcl-xL / FITC-Bim BH3 peptide FP binding. shares compounds with MCL1-BIM inh. AID 2166, 2009. hit rate 54% among 1,700. inhibition, % at 10.9 µM;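 active = inhibition above a cutoff equal to the mean inhibition of all tested compounds plus 3 SD, cut at about 30% in these data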;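 also: 0% = DMSO wells and 100% = unlabeled Bim BH3 control peptide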
MCL1 BIM confirm: inhibitors of MCL1 binding to BIM-BH3, confirmation, biochemical, fluorescence polarization, triplicate | inhibition, % at 10.9 µM | hit rate 61% among 1,700 | GST-MCL1 / FITC-Bim-BH3 fluorescence polarization | shares compounds with MCL1-BIM inh;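 active = inhibition above the average of all tested compounds plus 3 SD, cut at about 40% in these data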;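 also: 0% = DMSO wells and 100% = unlabeled Bim-BH3 control peptide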
* marks the source's active call; other numbers are inactive results; / = no result given.

SMILES	eLon inh	Bcl-xL primary	MEX-5 binding	EBV gp42 inh	GLD-1 RNA inh	MCL1-BIM inh	Bcl-xL conf	MCL1 BIM confirm
CCN(C(=O)CSc1nnc2nc(C)cc(C)n12)c1ccccc1	8	5	0	-6	-6	5	/	/
COCCN1Cc2cccc(C(=O)NCCCN3CCCC3=O)c2C1=O	-5	0	-4	8	3	-5	/	/
Cc1cc(-c2ccco2)c(C#N)c2nc3ccccc3n12	4	85*	-20	/	-14	128*	127*	173*
CCCCN(C(=O)c1cc(-c2ccco2)nc2ccccc12)c1c(N)n(CCCC)c(=O)[nH]c1=O	8	21	1	/	15	45*	17	31
COc1ccc(C2C(C(=O)c3cccs3)=C(O)C(=O)N2c2nncs2)cc1 (stereo not drawn)	62*	139*	-85*	133*	114*	161*	144*	165*
O=C(N/N=C/c1ccc(-c2ccccc2C(=O)O)o1)c1cccs1	-1	28	-11	5	6	71*	40*	73*
COc1ccccc1C(=O)Nc1ccnn1C1CCN(C(=O)C2CCOC2)CC1 (stereo not drawn)	0	6	1	/	7	3	/	/
CCOc1cccc(NC(=O)C2CC(=O)N(C)C(=Nc3cccc(F)c3)S2)c1 (stereo not drawn)	-1	0	-1	0	8	42*	-1	1
CCCOc1ccc(C(=O)Nc2ccc3c(c2)OCCO3)cc1	5	-2	2	/	0	0	/	/
Cc1ccc(S(=O)(=O)c2cc3c(=O)n4ccccc4nc3n(Cc3ccco3)c2=N)cc1	-21	38*	-10	49	10	58*	25	20
O=C(O)c1cccc(N2C(=O)c3cc([N+](=O)[O-])cc4cc([N+](=O)[O-])cc(c34)C2=O)c1	-4	15	-10	/	2	47*	21	45*
Oc1ccc(/C=N/Nc2ncnc3c2ncn3Cc2ccccc2)cc1O	-2	7	1	3	3	57*	11	33
Cn1nc2c3cc(F)ccc3n(Cc3ccc(F)cc3)cc-2c1=O	5	-1	2	/	6	-1	/	/
C/C(N)=C(/C#N)C(=O)CSc1nnc(NC(C)C)s1	12	11	0	19	4	51*	26	78*
Cc1ccc(C2C(C#N)=C(N)SC(N)=C2C#N)cc1	-404	/	/	-67	/	/	/	/
O=C1C2CC=C(Cl)CC2C(=O)N1CCc1c[nH]c2ccccc12 (stereo not drawn)	3	-1	-2	-4	-3	0	/	/
Cc1ccc2c(c1)Sc1c(ccc3ccccc13)N2	21	67*	-3	-6	-3	71*	80*	104*
CN1CCc2c(sc(NC(=O)c3cc(Cl)sc3Cl)c2C(N)=O)C1	-12	1	0	/	-8	48*	7	13
COC(=O)[C@]12CCCCC=C1N(CCC1=CCCCC1)C(=O)[C@H](CC(=O)N1CCN(C(=O)c3ccco3)CC1)C2	2	/	/	/	/	/	/	/
COc1ccc2[nH]c(C(=O)Nc3ncc(C)cc3Br)cc2c1	-1	14	0	-5	8	52*	4	1
